Among the data in the antibiotic and cytotoxicity screens of Wong et al. (2023) are cytotoxicity call values, retold here.

Each structure is given as a SMILES string. In all, about 39,000 compounds went through this assay and about 1,500 (3.8%) were called active. Only a selection was taken, and actives are over-represented in it overall.

The assay deals with HSkMC (human skeletal muscle cells). Nature of the assay: cytotoxicity call (relative viability < 0.9). The note with it: 10 µM.
With `COC(=O)COc1nsnc1N1CCOCC1`, the cytotoxicity call is “inactive”.
In the case of `CCOCCOCCOc1oc(C(=O)NC2CCCCC2)c(-c2ccc(Cl)cc2)c1S(=O)(=O)c1ccc(Cl)cc1`, the cytotoxicity call is “inactive”.
On to `COc1ccc(CN(C)C[C@@H]2OCCCC[C@@H](C)Oc3ccc(NC(=O)Nc4ccc(C(F)(F)F)cc4)cc3C(=O)N([C@@H](C)CO)C[C@H]2C)cc1`, for which the cytotoxicity call is “active”.
`C[C@@H]1CCCCO[C@@H](CN(C)C(=O)Nc2cccc3ccccc23)[C@H](C)CN([C@@H](C)CO)C(=O)c2cc(NC(=O)Nc3ccc(C(F)(F)F)cc3)ccc2O1`: the cytotoxicity call was “inactive”.
In the case of `Cc1ccc(S(=O)(=O)N(C)C[C@@H]2Oc3ccc(NC(=O)c4ccncc4)cc3C(=O)N([C@H](C)CO)C[C@H]2C)cc1`, the cytotoxicity call is “inactive”.
For `C[C@@H]1CCCCO[C@@H](CN(C)Cc2ccc(Cl)c(Cl)c2)[C@H](C)CN([C@H](C)CO)C(=O)c2cc(NC(=O)c3ccccc3)ccc2O1`, the cytotoxicity call is “active”.
Consider `C[C@@H]1CN([C@H](C)CO)C(=O)c2cc(NC(=O)c3ccncc3)ccc2O[C@H]1CN(C)S(=O)(=O)c1ccc(F)cc1`, for which the cytotoxicity call is “inactive”.
With `OC[C@H]1O[C@@H](n2cnc3c(NCc4ccco4)ncnc32)[C@H](O)[C@@H]1O`, the cytotoxicity call was “inactive”.
Regarding `Cc1noc(C)c1NC(=O)N(C)C[C@@H]1OCCCC[C@H](C)Oc2ccc(NS(=O)(=O)c3ccc(Cl)cc3)cc2C(=O)N([C@H](C)CO)C[C@@H]1C`, the cytotoxicity call is “inactive”.
With `C[C@@H]1CN([C@@H](C)CO)C(=O)c2cc(NC(=O)Nc3ccccc3)ccc2O[C@@H](C)CCCCO[C@H]1CN(C)Cc1ccc(C(F)(F)F)cc1`, the cytotoxicity call is “active”.
For `C[C@H]1CN([C@@H](C)CO)C(=O)c2cccc(NS(=O)(=O)c3ccc(F)cc3)c2O[C@H]1CN(C)C(=O)Nc1cccc2ccccc12`, the cytotoxicity call is “inactive”.
Regarding `Cc1noc(C)c1S(=O)(=O)Nc1ccc2c(c1)C(=O)N([C@H](C)CO)C[C@H](C)[C@H](CN(C)S(=O)(=O)c1cn(C)cn1)OCCCC[C@@H](C)O2`, the cytotoxicity call is “inactive”.
`CC(C)NC(=O)N(C)C[C@@H]1Oc2ccc(NS(=O)(=O)c3cn(C)cn3)cc2C(=O)N([C@H](C)CO)C[C@@H]1C`: the cytotoxicity call was “inactive”.
For `CCCCCCCCCCCCCCCC[N+](C)(C)Cc1ccccc1.[Cl-]`, the cytotoxicity call was “active”.
For `Cc1cc(-c2ccccc2)nc(SCc2ccccc2)c1C#N`, the cytotoxicity call was “inactive”.
In the case of `COc1ccc(COCC23Oc4ccccc4[C@H]([C@H]2CO[Si](C)(C)C(C)(C)C)n2c(c4ccccc4c(-c4ccccc4)c2=O)N3C)cc1` it was “active”; in that of `C[C@@H]1CCCCO[C@H](CN(C)C(=O)Nc2cccc3ccccc23)[C@H](C)CN([C@H](C)CO)C(=O)c2cc(NS(=O)(=O)c3cccs3)ccc2O1`, “active”.
In the case of `C[C@H](CO)N1C[C@H](C)[C@@H](CN(C)Cc2ccc(Cl)c(Cl)c2)Oc2ccc(NS(=O)(=O)c3ccccc3)cc2CC1=O` it was “inactive”; in that of `C[C@H](CO)N1C[C@H](C)[C@H](CN(C)Cc2ccc(C(F)(F)F)cc2)Oc2ccc(NC(=O)Nc3ccc(C(F)(F)F)cc3)cc2CC1=O`, “active”.
On to `COc1cc2nccc(Oc3ccc(NC(=O)c4cn(C(C)C)c(=O)n(-c5ccc(F)cc5)c4=O)cc3F)c2cc1OC`, for which the cytotoxicity call is “active”.
As for `C[C@@H]1CN([C@H](C)CO)C(=O)Cc2cc(NS(=O)(=O)c3ccc(Cl)cc3)ccc2O[C@H]1CN(C)Cc1ccc(-c2ccccc2)cc1`, the cytotoxicity call is “active”.
For the compound `COc1cccc(NC(=O)N(C)C[C@H]2Oc3cc(C#Cc4ccncc4)ccc3S(=O)(=O)N([C@@H](C)CO)C[C@@H]2C)c1`, the cytotoxicity call is “active”.
Then `CC1CC(OC(=O)C(O)c2ccccc2)CC(C)(C)C1` (configuration not stated), with “inactive”; and `COc1ccc(NC(=O)N(C)C[C@@H]2Oc3c(NC(=O)Nc4cccc5ccccc45)cccc3C(=O)N([C@@H](C)CO)C[C@@H]2C)cc1`, with “inactive”.
Consider `Cn1cnc(CCNC(=O)C[C@H]2CC[C@H]3[C@@H](COC[C@H](O)CN3C(=O)Nc3ccc(Cl)cc3)O2)c1`, for which the cytotoxicity call was “inactive”.
In the case of `C[C@H]1CCCCO[C@H](CN(C)C(=O)c2ccccc2)[C@@H](C)CN([C@@H](C)CO)C(=O)c2cc(NC(=O)Nc3ccc(C(F)(F)F)cc3)ccc2O1` it was “inactive”; in that of `CCN1CCN(c2ccc(Nc3cc(N(C)C(=O)Nc4c(Cl)c(OC)cc(OC)c4Cl)ncn3)cc2)CC1`, “active”.
Take `Cn1cnc(S(=O)(=O)N2C[C@@H](O)COC[C@@H]3O[C@H](CC(=O)N4CCN(c5ccccc5)CC4)CC[C@H]32)c1`: the cytotoxicity call was “inactive”.
In the case of `C[C@H](CO)N1C[C@H](C)[C@@H](CN(C)C(=O)Nc2cccc3ccccc23)OCCCC[C@H](C)Oc2ccc(NC(=O)c3ccncc3)cc2C1=O`, the cytotoxicity call is “inactive”.
Turning to `CC=Cc1ccc2n(c1=O)C[C@H]1[C@H](CO)[C@@H](C(=O)NCCc3cn(C)cn3)N(C(=O)C3CC3)[C@@H]21`, the cytotoxicity call is “inactive”.
Then `CN(C)Cc1cn(CC[C@@H]2CC[C@H](NC(=O)Cc3cccnc3)[C@H](CO)O2)nn1`, with “inactive”; and `Cc1ccc(S(=O)(=O)Nc2ccc3c(c2)C(=O)N([C@@H](C)CO)C[C@@H](C)[C@H](CN(C)Cc2ccc(C(F)(F)F)cc2)OCCCC[C@H](C)O3)cc1`, with “inactive”.
For `C[N+](C)(CCOc1ccccc1)Cc1ccccc1.O=C([O-])c1cc2ccccc2cc1O`, the cytotoxicity call was “inactive”.
In the case of `COc1ccccc1CNC(=O)C[C@@H]1C[C@H]2c3cc(NC(=O)C4CCOCC4)ccc3O[C@H]2[C@@H](CO)O1` it was “inactive”; in that of `Cc1cc(C(=O)Nc2cccc3c2O[C@H](CN(C)S(=O)(=O)c2ccc(F)cc2)[C@@H](C)CN([C@H](C)CO)C3=O)n(C)n1`, “inactive”; in that of `O=C(C[C@H]1CC[C@@H](NS(=O)(=O)c2ccc(F)cc2)[C@H](CO)O1)N1CCC(Cc2ccccc2)CC1`, “inactive”.
As for `COc1ccc(S(=O)(=O)Nc2ccc3c(c2)CC(=O)N([C@H](C)CO)C[C@H](C)[C@H](CN(C)Cc2ccc(Oc4ccccc4)cc2)O3)cc1`, the cytotoxicity call was “inactive”.
Take `NC(=O)[C@H]1CCCCN1`: the cytotoxicity call is “inactive”.
Turning to `C[C@H](CO)N1C[C@H](C)[C@@H](CN(C)Cc2ccc(Cl)c(Cl)c2)OCCCC[C@H](C)Oc2ccc(NS(=O)(=O)c3ccc(Cl)cc3)cc2C1=O`, the cytotoxicity call was “inactive”.
On to `C[C@H](CO)N1C[C@H](C)[C@H](CN(C)Cc2ccc(-c3ccccc3)cc2)Oc2c(NC(=O)Nc3ccccc3)cccc2C1=O`, for which the cytotoxicity call is “inactive”.
In the case of `COc1ccc(NC(=O)N(C)C[C@@H]2Oc3ccc(NS(=O)(=O)c4c(C)noc4C)cc3CC(=O)N([C@H](C)CO)C[C@H]2C)cc1` it was “inactive”; in that of `COc1cccc2c1C(=O)c1c(O)c3c(c(O)c1C2=O)CC(O)(C(C)=O)CC3OC1CC(N)C(O)C(C)O1.Cl` (configuration not stated), “inactive”.
In the case of `COc1ccc(S(=O)(=O)N2C[C@@H](O)COC[C@@H]3O[C@@H](CC(=O)NCCCN4CCOCC4)CC[C@H]32)cc1` it was “inactive”; in that of `Cc1ccc(S(=O)(=O)Nc2ccc3c(c2)C(=O)N([C@@H](C)CO)C[C@H](C)[C@H](CN(C)Cc2ccc(Oc4ccccc4)cc2)O3)cc1`, “inactive”.
For `COc1cccc(S(=O)(=O)N(C)C[C@@H]2OCc3cn(nn3)CCCC(=O)N([C@H](C)CO)C[C@@H]2C)c1`, the cytotoxicity call was “inactive”.
Turning to `C[C@@H]1CN([C@@H](C)CO)C(=O)Cc2cc(NC(=O)Nc3ccc(C(F)(F)F)cc3)ccc2O[C@@H]1CN(C)Cc1ccc(C(=O)O)cc1`, the cytotoxicity call is “inactive”.
Regarding `COc1ccc(NC(=O)Nc2ccc3c(c2)C(=O)N([C@H](C)CO)C[C@H](C)[C@H](CN(C)Cc2ccc(Cl)c(Cl)c2)OCCCC[C@H](C)O3)cc1`, the cytotoxicity call was “active”.
`COCC(=O)N1C[C@@H](C(=O)N2CCCO2)C[C@@H]2OCC[C@@H]21`: the cytotoxicity call was “inactive”.
In the case of `COC1=C(OC)C(=O)C(C/C=C(\C)CC/C=C(\C)CC/C=C(\C)CC/C=C(/C)CC/C=C(\C)CC/C=C(\C)CC/C=C(\C)CC/C=C(\C)CC/C=C(\C)CCC=C(C)C)=C(C)C1=O` it was “inactive”; in that of `Cc1cc(C(=O)Nc2cccc3c2O[C@H](CN(C)S(=O)(=O)c2cccs2)[C@H](C)CN([C@H](C)CO)C3=O)n(C)n1`, “inactive”; in that of `O=C(C[C@@H]1C[C@@H]2c3cc(NS(=O)(=O)c4ccc(F)cc4)ccc3O[C@@H]2[C@@H](CO)O1)NC1CCCC1`, “inactive”.
Turning to `COc1ccccc1C#Cc1ccc2c(c1)O[C@H](CN(C)Cc1cncnc1)[C@H](C)CN([C@H](C)CO)S2(=O)=O`, the cytotoxicity call is “inactive”.
In the case of `COc1ccc(NC(=O)Nc2ccc3c(c2)CC(=O)N([C@H](C)CO)C[C@@H](C)[C@H](CN(C)C(=O)Nc2cccc4ccccc24)O3)cc1` it was “inactive”.
For `COc1ccc(NC(=O)Nc2cccc3c2O[C@H](CN(C)Cc2ccc(Oc4ccccc4)cc2)[C@@H](C)CN([C@@H](C)CO)C3=O)cc1`, the cytotoxicity call is “active”.
With `CCOC(=O)Cn1cccc2oc(=O)nc1-2`, the cytotoxicity call is “inactive”.
As to `C[C@H]1CCCCO[C@H](CN(C)S(=O)(=O)c2cn(C)cn2)[C@@H](C)CN([C@@H](C)CO)C(=O)c2cc(NC(=O)Nc3ccc(C(F)(F)F)cc3)ccc2O1`, the cytotoxicity call is “inactive”.
Take `O=C(O)CN1C(=O)c2cccc3cccc(c23)C1=O`: the cytotoxicity call is “inactive”.
With `COc1ccc2c3c([nH]c2c1)[C@@H](CO)N(CC1CCCCC1)C[C@]13CCN(CC1)C(=O)NC1CCCC1`, the cytotoxicity call is “inactive”.
As to `COc1ccc(-c2cccc(-c3nc(C(=O)NCC(F)(F)F)cc4c3[C@H](CCO)N([S@@](=O)C(C)(C)C)C4)c2)cc1`, the cytotoxicity call was “inactive”.
In the case of `C[C@@H]1CN([C@@H](C)CO)C(=O)c2cc(-c3cccc(C(=O)N(C)C)c3)cnc2O[C@@H]1CN(C)C(=O)Cc1ccccn1`, the cytotoxicity call is “inactive”.
